About 7,900 targets were measured; listed, in parts, are those with a hit and a random draw of the rest. About 0.6% of all pairs of compound and target were hits. Unmarked numbers belong to inactive results.
Legend:
Test in all cases: log2 fold change, soluble protein after heating vs DMSO (PISA); higher = thermal stabilisation; K562 cells, 10 uM, 30 min; active = over 0.2 and 3.5 SD of the protein, either way, in both replicates (recomputed)
[1] = compound: CC1=C(C=C(C=C1)NC(=O)C2=CC(=CC=C2)C(C)(C)C#N)NC3=CC4=C(C=C3)N=CN(C4=O)C
Summary of the method: (§1)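 Soluble protein was quantified by TMTpro 16plex LC-MS/MS after channel sums were equalised. It was obtained as the supernatant after 21,000xg for 90 min from pooled aliquots of K562 cells (2×10^6 cells/mL, 10 μM compound, 30 min) heated for 3 min across 48°C-58°C and extracted in PBS with 0.5% NP-40 at 4°C. Thermal stability values are relative to control samples and come from duplicates. They are given as log2 fold changes.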

[2] = compound: CC1=C(C=C(C=C1)NC(=O)C2=CC(=CC=C2)N(C)C)NC(=O)C3=CC=C(C=C3)O
Summary of the method: as §1

[3] = compound: CC1=CC=C(C=C1)SC2=C3C=C(SC3=CN=C2)C(=O)N
Summary of the method: as §1

[4] = compound: CC1=NC(=CC=C1)C2=C(N=C(N2)C(C)(C)C)C3=CC4=NC=CN=C4C=C3
Summary of the method: as §1

[5] = compound: CCCCN(Cc1ccc(C(=O)NO)cc1)C(=O)Nc1ccccc1 [Nexturastat A]
Summary of the method: as §1

[6] = compound: CCCS(=O)(=O)Nc1ccc(F)c(C(=O)c2c[nH]c3ncc(-c4ccc(Cl)cc4)cc23)c1F [vemurafenib]
Summary of the method: as §1

[7] = compound: CCCS(=O)(=O)Nc1ccc(F)c(C(=O)c2c[nH]c3ncc(Cl)cc23)c1F
Summary of the method: as §1

[8] = compound: CCCc1cc(C)[nH]c(=O)c1CNC(=O)c1cc(-c2ccnc(N3CCN(C)CC3)c2)cc2c1cnn2C(C)C
Summary of the method: as §1

[9] = compound: CCN(CC)Cc1ccc2cc(COC(=O)Nc3ccc(C(=O)NO)cc3)ccc2c1 [givinostat]
Summary of the method: as §1

[10] = compound: CCN(CCCOc1ccc2c(Nc3cc(CC(=O)Nc4cccc(F)c4)[nH]n3)ncnc2c1)CCOP(=O)(O)O [barasertib]
Summary of the method: as §1

UniProt P62318, sequence (P62318 whole entry, looked up): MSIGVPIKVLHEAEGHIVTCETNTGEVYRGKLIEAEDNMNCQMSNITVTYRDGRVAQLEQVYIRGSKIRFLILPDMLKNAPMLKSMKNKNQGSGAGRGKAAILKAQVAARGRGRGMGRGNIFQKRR
UniProt Q00059, sequence (Q00059 whole entry, looked up): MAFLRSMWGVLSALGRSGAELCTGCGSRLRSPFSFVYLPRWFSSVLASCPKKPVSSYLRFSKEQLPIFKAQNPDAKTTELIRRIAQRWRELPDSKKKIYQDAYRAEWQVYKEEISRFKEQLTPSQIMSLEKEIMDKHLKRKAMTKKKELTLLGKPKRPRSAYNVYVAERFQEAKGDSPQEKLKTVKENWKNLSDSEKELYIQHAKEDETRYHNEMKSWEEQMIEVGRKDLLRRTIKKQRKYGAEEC
UniProt P51532, sequence (P51532 whole entry, looked up): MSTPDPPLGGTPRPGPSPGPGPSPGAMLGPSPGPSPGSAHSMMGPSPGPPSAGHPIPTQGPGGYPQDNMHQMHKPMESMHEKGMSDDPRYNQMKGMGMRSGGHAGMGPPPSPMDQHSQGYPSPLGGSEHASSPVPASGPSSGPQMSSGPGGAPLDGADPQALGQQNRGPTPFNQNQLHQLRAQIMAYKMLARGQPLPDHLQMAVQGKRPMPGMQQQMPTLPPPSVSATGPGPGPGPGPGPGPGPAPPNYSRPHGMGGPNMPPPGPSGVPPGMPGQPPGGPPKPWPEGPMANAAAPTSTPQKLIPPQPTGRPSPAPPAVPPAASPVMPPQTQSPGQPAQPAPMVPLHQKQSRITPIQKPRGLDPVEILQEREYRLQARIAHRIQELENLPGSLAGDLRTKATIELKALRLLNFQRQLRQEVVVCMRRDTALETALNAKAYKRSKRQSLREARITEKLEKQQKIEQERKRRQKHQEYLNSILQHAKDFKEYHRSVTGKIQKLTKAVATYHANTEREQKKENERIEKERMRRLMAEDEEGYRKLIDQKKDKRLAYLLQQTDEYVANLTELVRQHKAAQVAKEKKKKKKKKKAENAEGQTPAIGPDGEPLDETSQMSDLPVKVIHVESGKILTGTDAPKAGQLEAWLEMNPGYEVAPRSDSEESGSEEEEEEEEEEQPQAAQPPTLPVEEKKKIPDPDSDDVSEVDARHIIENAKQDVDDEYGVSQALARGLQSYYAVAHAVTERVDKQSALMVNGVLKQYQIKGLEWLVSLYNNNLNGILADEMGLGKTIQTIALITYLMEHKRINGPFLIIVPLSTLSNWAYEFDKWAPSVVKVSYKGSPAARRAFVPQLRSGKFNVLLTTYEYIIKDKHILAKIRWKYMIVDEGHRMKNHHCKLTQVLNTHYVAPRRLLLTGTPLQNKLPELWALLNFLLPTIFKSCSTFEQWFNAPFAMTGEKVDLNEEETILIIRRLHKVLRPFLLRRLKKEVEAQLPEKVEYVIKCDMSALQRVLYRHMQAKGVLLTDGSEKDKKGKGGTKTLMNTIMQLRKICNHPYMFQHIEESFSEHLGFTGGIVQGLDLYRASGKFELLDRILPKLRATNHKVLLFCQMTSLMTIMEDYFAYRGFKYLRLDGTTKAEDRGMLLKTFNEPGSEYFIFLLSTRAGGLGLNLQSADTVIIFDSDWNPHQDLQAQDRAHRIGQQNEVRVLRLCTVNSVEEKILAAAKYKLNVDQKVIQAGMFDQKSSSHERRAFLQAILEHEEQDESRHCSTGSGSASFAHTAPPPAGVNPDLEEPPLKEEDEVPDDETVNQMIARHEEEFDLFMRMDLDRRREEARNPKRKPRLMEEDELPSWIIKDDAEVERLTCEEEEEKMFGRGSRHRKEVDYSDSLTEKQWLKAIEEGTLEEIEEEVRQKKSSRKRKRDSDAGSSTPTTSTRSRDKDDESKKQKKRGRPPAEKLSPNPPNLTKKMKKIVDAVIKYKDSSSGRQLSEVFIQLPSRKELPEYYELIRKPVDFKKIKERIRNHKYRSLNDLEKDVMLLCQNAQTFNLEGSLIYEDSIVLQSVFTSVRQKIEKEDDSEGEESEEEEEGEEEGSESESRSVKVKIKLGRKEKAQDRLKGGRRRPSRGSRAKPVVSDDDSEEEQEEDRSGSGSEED
UniProt P08579, sequence (P08579 whole entry, looked up): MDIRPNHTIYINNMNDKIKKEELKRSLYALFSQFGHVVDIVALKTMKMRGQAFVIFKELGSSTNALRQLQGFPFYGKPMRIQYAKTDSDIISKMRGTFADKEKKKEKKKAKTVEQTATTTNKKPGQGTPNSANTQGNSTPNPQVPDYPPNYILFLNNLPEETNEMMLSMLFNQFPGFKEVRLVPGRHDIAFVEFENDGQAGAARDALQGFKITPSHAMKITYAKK
UniProt P40763, sequence (P40763 whole entry, looked up): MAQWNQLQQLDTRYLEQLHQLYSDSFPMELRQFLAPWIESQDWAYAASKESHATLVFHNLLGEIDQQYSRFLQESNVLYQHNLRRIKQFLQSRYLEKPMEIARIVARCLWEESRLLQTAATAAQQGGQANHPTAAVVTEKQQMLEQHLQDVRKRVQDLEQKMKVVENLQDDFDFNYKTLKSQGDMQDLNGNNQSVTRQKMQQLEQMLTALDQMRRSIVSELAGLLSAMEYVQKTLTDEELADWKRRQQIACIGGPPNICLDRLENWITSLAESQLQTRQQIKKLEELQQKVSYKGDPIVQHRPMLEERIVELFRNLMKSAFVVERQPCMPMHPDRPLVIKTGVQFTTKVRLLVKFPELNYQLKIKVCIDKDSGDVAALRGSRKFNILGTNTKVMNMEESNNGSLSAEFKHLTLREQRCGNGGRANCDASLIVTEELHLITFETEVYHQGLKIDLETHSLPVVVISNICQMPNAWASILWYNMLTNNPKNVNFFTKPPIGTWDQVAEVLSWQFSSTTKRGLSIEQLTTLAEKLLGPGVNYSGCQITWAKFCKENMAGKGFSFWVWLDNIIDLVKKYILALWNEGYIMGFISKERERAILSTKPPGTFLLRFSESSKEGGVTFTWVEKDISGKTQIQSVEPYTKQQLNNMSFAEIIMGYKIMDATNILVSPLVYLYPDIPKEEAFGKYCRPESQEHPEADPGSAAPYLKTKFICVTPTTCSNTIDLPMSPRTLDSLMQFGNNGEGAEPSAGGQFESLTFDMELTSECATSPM
UniProt Q13596, sequence (Q13596 whole entry, looked up): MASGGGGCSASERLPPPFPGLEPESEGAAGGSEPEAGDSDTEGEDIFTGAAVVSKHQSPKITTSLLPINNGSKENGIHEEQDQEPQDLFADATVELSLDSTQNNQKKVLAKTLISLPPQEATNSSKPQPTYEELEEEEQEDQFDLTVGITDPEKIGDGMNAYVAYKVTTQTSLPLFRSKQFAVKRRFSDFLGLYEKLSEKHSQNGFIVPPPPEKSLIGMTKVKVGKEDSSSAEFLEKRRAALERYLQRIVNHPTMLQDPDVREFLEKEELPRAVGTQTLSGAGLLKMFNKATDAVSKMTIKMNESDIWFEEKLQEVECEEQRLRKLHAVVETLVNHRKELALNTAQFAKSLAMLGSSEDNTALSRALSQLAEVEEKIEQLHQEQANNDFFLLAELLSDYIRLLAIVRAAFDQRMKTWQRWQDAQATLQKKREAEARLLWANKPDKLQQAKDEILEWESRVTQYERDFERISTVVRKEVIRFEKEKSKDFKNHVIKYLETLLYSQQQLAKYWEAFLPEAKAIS
UniProt Q5T5C0, sequence (Q5T5C0 whole entry, looked up): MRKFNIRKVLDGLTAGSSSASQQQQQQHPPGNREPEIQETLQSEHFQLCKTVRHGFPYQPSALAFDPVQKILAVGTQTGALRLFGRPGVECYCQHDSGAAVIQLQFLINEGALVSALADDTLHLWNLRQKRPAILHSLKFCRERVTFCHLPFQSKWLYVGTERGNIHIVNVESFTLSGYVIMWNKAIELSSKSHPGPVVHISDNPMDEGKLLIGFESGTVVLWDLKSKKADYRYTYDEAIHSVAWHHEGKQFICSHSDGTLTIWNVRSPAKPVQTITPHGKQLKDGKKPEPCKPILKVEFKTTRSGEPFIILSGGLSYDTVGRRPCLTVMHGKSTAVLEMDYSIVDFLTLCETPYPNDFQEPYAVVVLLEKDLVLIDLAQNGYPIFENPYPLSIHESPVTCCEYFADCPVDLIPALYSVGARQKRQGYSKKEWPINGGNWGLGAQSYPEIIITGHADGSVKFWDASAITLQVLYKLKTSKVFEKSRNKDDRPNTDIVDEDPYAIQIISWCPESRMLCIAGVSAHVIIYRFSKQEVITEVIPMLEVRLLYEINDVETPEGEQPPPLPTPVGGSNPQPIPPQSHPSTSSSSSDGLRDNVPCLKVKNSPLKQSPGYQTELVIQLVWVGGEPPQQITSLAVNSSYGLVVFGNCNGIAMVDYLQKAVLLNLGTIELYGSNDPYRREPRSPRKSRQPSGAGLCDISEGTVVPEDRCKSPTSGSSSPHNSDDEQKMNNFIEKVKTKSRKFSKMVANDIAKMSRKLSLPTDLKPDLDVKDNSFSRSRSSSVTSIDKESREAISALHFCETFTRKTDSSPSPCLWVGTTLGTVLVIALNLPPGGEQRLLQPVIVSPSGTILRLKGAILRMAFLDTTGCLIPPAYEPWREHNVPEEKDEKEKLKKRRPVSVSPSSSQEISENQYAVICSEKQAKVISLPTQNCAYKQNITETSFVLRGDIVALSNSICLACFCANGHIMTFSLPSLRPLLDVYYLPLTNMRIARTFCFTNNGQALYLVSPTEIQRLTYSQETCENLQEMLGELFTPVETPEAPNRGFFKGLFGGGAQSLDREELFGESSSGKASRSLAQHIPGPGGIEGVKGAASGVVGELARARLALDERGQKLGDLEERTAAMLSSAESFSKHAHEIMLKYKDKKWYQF
UniProt O75494, sequence (O75494 whole entry, looked up): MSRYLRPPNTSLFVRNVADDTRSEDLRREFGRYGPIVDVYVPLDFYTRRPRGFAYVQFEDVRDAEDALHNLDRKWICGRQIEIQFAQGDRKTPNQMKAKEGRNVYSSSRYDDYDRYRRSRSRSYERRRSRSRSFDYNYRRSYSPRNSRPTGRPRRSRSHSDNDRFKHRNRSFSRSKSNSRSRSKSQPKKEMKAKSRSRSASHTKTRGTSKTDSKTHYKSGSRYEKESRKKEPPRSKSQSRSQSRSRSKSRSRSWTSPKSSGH

Target | log2 fold change [1] | log2 fold change [2] | log2 fold change [3] | log2 fold change [4] | log2 fold change [5] | log2 fold change [6] | log2 fold change [7] | log2 fold change [8] | log2 fold change [9] | log2 fold change [10]
TFB2M (UniProt Q9H5Q4) | -0.017 | 0 | 0.008 | 0.086 | -0.077 | 0.035 | 0.073 | -0.058 | 0.017 | 0.048
SNUPN (UniProt O95149) | -0.078 | 0.052 | 0.013 | 0.026 | -0.037 | -0.024 | -0.065 | 0.013 | -0.017 | 0.024
SNRPB2 (UniProt P08579) | -0.016 | 0.007 | -0.026 | -0.014 | -0.015 | -0.036 | -0.042 | -0.048 | -0.051 | -0.056
SLC9A6 isoform 2 (UniProt Q92581) | -0.035 | 0.024 | -0.002 | -0.012 | -0.061 | 0.024 | 0 | -0.063 | -0.01 | 0.018
SMPD4 isoform 4 (UniProt Q9NXE4) | 0.022 | -0.011 | 0.075 | 0.112 | 0.075 | 0.02 | 0.058 | -0.034 | 0.066 | 0.13
ST6GAL1 (UniProt P15907) | 0.025 | -0.032 | -0.028 | -0.064 | -0.031 | -0.1 | -0.069 | 0.047 | -0.005 | -0.014
THADA (UniProt Q6YHU6) | 0.03 | -0.038 | 0.019 | -0.01 | -0.021 | 0.038 | 0.06 | 0.039 | -0.006 | 0.07
SNX9 (UniProt Q9Y5X1) | 0.018 | -0.031 | -0.002 | 0.03 | 0.048 | 0.006 | 0.041 | -0.027 | -0.099 | 0.007
SNX1 (UniProt Q13596) | -0.014 | -0.001 | -0.001 | 0.042 | -0.025 | 0.002 | 0.083 | -0.014 | 0.054 | 0.037
STARD3 (UniProt Q14849) | 0.103 | 0.075 | -0.027 | 0.036 | -0.048 | 0.052 | -0.059 | 0 | 0.011 | 0.016
SPG11 (UniProt Q96JI7) | -0.384 | 0.068 | -0.063 | -0.182 | 0.359 | -0.415 | -0.008 | -1.21 | 0.023 | 0.029
TLK2 isoform 2 (UniProt Q86UE8) | -0.003 | -0.015 | -0.013 | 0.02 | -0.072 | -0.029 | 0.03 | -0.036 | 0.099 | -0.006
TARS2 (UniProt Q9BW92) | -0.027 | 0.022 | 0.021 | 0.078 | -0.201 | 0.008 | 0.027 | -0.013 | -0.245 (active) | 0.028
STXBP5 (UniProt Q5T5C0) | -0.021 | -0.041 | -0.007 | -0.006 | -0.002 | -0.038 | 0.013 | -0.006 | 0.022 | -0.004
TBC1D15 isoform 3 (UniProt Q8TC07) | 0.076 | -0.028 | -0.003 | -0.019 | 0.002 | 0.049 | 0.12 | -0.015 | 0.046 | 0.068
TELO2 (UniProt Q9Y4R8) | 0.04 | -0.026 | 0.028 | -0.057 | 0.143 | 0.12 | 0.089 | 0.014 | 0.084 | 0.05
SMG1 (UniProt Q96Q15) | -0.068 | -0.048 | 0.031 | 0.012 | 0.045 | 0.029 | 0.077 | -0.096 | 0.05 | 0.075
STARD9 (UniProt Q9P2P6) | -0.29 | 0.01 | -0.07 | -0.048 | 0.144 | -0.161 | 0.029 | -0.035 | -0.046 | -0.017
STAT6 (UniProt P42226) | -0.092 | -0.111 | 0.053 | 0.015 | 0.044 | 0.058 | 0.082 | -0.012 | 0.078 | 0.001
TGFBRAP1 (UniProt Q8WUH2) | -0.058 | -0.001 | 0.138 | 0.061 | 0.107 | -0.055 | -0.003 | 0.038 | 0.092 | 0.01
SRSF10 (UniProt O75494) | -0.046 | 0.029 | -0.076 | -0.134 | 0.227 | -0.027 | -0.027 | 0.083 | 0.017 | -0.045
SLK isoform 2 (UniProt Q9H2G2) | -0.078 | -0.07 | 0.051 | 0.02 | -0.007 | 0.03 | 0.092 | 0.026 | 0 | 0.047
STAT3 (UniProt P40763) | 0.012 | 0.001 | -0.009 | -0.008 | 0.005 | 0.101 | 0.102 | 0.017 | 0.089 | 0.064
SOAT1 (UniProt P35610) | 0.259 | -0.044 | 0.038 | -0.03 | 0.002 | -0.036 | -0.015 | -0.137 | 0.152 | 0.001
SMARCA4 (UniProt P51532) | 0.039 | -0.111 | -0.296 | -0.028 | 0.351 | -0.261 | -0.556 | -0.084 | 0.159 | 0.137
SSR4 (UniProt P51571) | -0.004 | 0.012 | 0.064 | 0.039 | -0.046 | -0.014 | 0.081 | -0.035 | 0.03 | -0.052
SPAG9 (UniProt O60271) | 0.023 | -0.045 | 0.002 | 0.004 | 0.039 | 0.028 | 0.053 | 0.014 | 0.06 | 0.037
SUCLA2 (UniProt Q9P2R7) | -0.038 | -0.018 | 0.003 | 0.06 | -0.083 | 0.047 | 0.008 | -0.02 | -0.003 | 0.064
TFAM (UniProt Q00059) | 0.039 | -0.004 | -0.036 | -0.036 | 0.079 | -0.05 | -0.043 | -0.033 | -0.055 | -0.023
SNRPD3 (UniProt P62318) | -0.03 | 0.031 | -0.048 | -0.079 | -0.023 | -0.015 | -0.102 | -0.126 | 0 | -0.039
